Screening data deposited in PubChem by Sanford-Burnham Center for Chemical Genomics.
Shown are actives, neighbours in structure and some others; about 3.2% of the full set was active somewhere.
aDG glyco act: alpha-DG glycosylation activation | Pro5-aDG cells, alpha-DG glycosylation AlphaScreen (IIH6); 0% Pro5, 100% B10-LARGE cell signal | activation, % at 10 µM | hit rate 0.22% among 360,000;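 active means activation of at least 8% versus controls, or a plate z-score of at least 8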;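 further: Pro5 are CHO cells carrying HIG-tagged alpha-DG that lacks glycosylation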
PfG6PD inh: PfG6PD (Plasmodium falciparum) enzyme inhibition; PfGluPho enzyme, NADPH resazurin-diaphorase fluorescence; inhibition, % at 20 µM; hit rate 0.78% among 350,000; AID 504690;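 active means inhibition reaching at least a set limit at 20 µM in the primary screen, cut at about 59% in these data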
H9c2 protect: myocardial damage modulation in H9c2 cells. AID 588492. hit rate 0.63% among 360,000. protection from H2O2 cell death, % at 20 µM. H9c2 cardiomyocytes, H2O2 injury protection, ATPLite, 2 h;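 active means compounds giving at least 50% protection of heart cells from peroxide-induced death in the single-dose screen, raw or plate-pattern-corrected value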
CRFBP-R2 block: CRF-BP/CRF-R2 complex antagonism. hit rate 0.59% among 350,000. inhibition, % at 11.8 µM. HEK293 CRF-R2/CRF-BP, CRF-induced calcium fluorescence;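 active means inhibition of the ligand-induced calcium signal above about 50% at the single tested concentration, limit read from the data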
FAS-TE inh: blocks the thioesterase domain of human fatty acid synthase. P49327. recombinant FAS-TE, OMFH fluorogenic substrate, fluorescence endpoint. inhibition, % at 15 µM. hit rate 0.67% among 360,000. AID 602261;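 active means compounds whose normalised, plate-corrected inhibition of enzyme fluorescence in the single-dose primary screen is 50% or more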
CRFR2-BP ag: CRF-BP/CRF-R2 complex agonism | HEK293 CRF-R2/CRF-BP, calcium dye fluorescence (FLIPR); percent of saturating CRF peptide response | activation, % at 13.2 µM | hit rate 0.46% among 350,000 | AID 588473;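 active means activation of at least 50%, plus an integration ratio under a set limit after plate pattern correction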
PfG6PD confirm: confirmation of Plasmodium falciparum G6PD inhibitors. inhibition, % at 20 µM. shares compounds with PfG6PD inh. AID 504753. hit rate 34% among 2,400. recombinant PfGluPho, NADPH-diaphorase-resazurin fluorescence;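 active means inhibition of at least 50% at 20 µM in any single replicate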
Diaph ctr 10uM: inhibits diaphorase or oxidizes, flagging false PfG6PD hits. shares compounds with PfG6PD inh. hit rate 39% among 820. AID 504862. inhibition, % at 20 µM. diaphorase-coupled resazurin reduction, fluorescence, NADPH 10 uM;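 active means average inhibition reaching 50% or more with the compound at 20 µM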;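 further: resorufin red fluorescence formed as diaphorase reduces resazurin using NADPH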
Diaphorase 30uM: diaphorase inhibition or oxidation at 30 uM NADPH. shares compounds with PfG6PD inh. Diaphorase/resazurin coupled assay, resorufin fluorescence. inhibition, % at 20 µM. hit rate 29% among 820;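 active means inhibition averaging 50% or more, tested at 20 µM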
A number is an active result; 0 = inactive; - = no result shown.

SMILES	aDG glyco act	PfG6PD inh	H9c2 protect	CRFBP-R2 block	FAS-TE inh	CRFR2-BP ag	PfG6PD confirm	others
CCCNC(=O)C1(C)CCCN(C(=O)c2ccc3ccccc3c2)C1 (stereo unspecified)	0	-	0	-	0	-	-
COc1ccc(OC)c(/C=N/NC(=O)c2c(C)nc3ccc(C)cn23)c1	0	62	0	0	0	0	0
CCCCOC(=O)C1=C(C)N(C)C(=O)NC1c1cc2c(cc1Br)OCO2 (stereo unspecified)	0	0	0	0	0	0	-
COc1ccc2ncc(S(=O)(=O)c3ccccc3)c(N3CCC4(CC3)OCCO4)c2c1	0	0	0	0	0	0	-
CSc1ccc(/C=c2\s/c(=C\C(=O)C(C)(C)C)n(CC(=O)NCCC3=CCCCC3)c2=O)cc1	0	0	0	0	0	0	-
Cc1nc2nc(SCC(N)=O)[nH]c2cc1Br	0	0	0	0	0	0	-
CC(=O)OCC1CCCC2=C(C)C(=O)CCC21COC(C)=O (stereo unspecified)	0	0	0	0	0	0	-
Cc1ccc(S(=O)(=O)/C(C#N)=C/c2c(N3CCN(C)CC3)nc3ccccn3c2=O)cc1	0	0	0	0	0	0	-
COc1ccc(C(=O)Nc2sc(C)c(-c3ccccc3)c2C#N)cc1OC	0	66.6	0	0	0	0	0
C#CCOCCOCCOCCNc1nc(N2CCOCC2)nc(N2CCN(C(=O)Cn3cc(CCCCN)nn3)CC2)n1	0	0	0	0	0	0	-
Cc1ccc(Cc2c(-c3ccc(F)cc3)nc3ccc(Br)cn23)cc1	0	-	0	-	0	-	-
CC(C)n1c2ccccc2c2cc([N+](=O)[O-])ccc21	0	0	0	0	0	0	-
Cc1c(C(=O)Nc2ccc3c(c2)OCO3)oc2ccccc12	0	60.7	0	0	0	0	0
Cc1cc(C)n(CC(=O)NNC(=O)c2ccc(S(C)(=O)=O)cc2)n1	0	0	0	0	0	0	-
CCc1ccc(Nc2n[n+](-c3ccccc3)c(-c3c(Cl)cccc3Cl)s2)cc1	0	80	0	0	0	0	0
Cc1cc(C)c(S(=O)(=O)c2cccc(Br)c2C)c(Cl)n1	0	69.0	0	0	0	0	0
COc1cccc(C(=O)Nc2ccc(Cl)c(C(F)(F)F)c2)c1	0	65	0	0	0	0	0
C[C@@H]1ON(C)[C@H]2C[C@H]3c4[nH]c5ccccc5c4CCN3C[C@@H]12	0	0	0	0	0	0	-
O=C(/C=C/c1ccccc1)c1ccc2c(c1)OCO2	0	0	0	0	0	0	-
O=C(Nc1ccc(F)cc1F)Nc1sccc1-c1nc2ccccc2s1	0	80.6	0	0	0	0	0
Cc1nn(C)c(C(=O)N/N=C/c2cccc(Oc3ccccc3)c2)c1Br	0	145	0	0	0	58	89	Diaph ctr 10uM=80;Diaphorase 30uM=71
Cc1ccc(NC(=O)CN(C)C(=O)COc2cccc3cccnc23)cc1	0	0	0	0	0	0	-
COc1ccc2cc(C(=O)N(C)CC(=O)Nc3ccccc3Br)ccc2c1	0	0	0	0	0	0	-
COc1ccc2ccccc2c1-c1sc(Nc2ccccc2)n[n+]1-c1ccc(F)cc1	0	99	0	0	0	0	79	Diaph ctr 10uM=75;Diaphorase 30uM=59
Cc1ccc(S(=O)(=O)Oc2cccc(/C=N/n3cnnc3)c2)cc1	0	77.4	0	0	0	0	0
SMILES	aDG glyco act	PfG6PD inh	H9c2 protect	CRFBP-R2 block	FAS-TE inh	CRFR2-BP ag	PfG6PD confirm	others
O=C1c2ccccc2C(Nc2ccc3c(c2)OCO3)N1Cc1ccco1 (stereo unspecified)	0	61	0	0	0	0	0
O=c1cc2c(nn1Cc1ccccc1)-c1ccccc1CC2	0	0	0	0	0	0	-
O=C(Nc1cc(S(=O)(=O)N2CCOCC2)ccc1N1CCCCC1)c1ccc(Cl)cc1	0	80	0	0	0	0	0
O=C1C(O)=CC(=C(c2ccccc2)c2ccccc2)c2ccccc21	0	117	0	0	0	0	0
NS(=O)(=O)c1ccc(CCNC(=S)NC(=O)c2ccccc2Br)cc1	0	0	0	0	0	0	-
Oc1cccc2c(NC(=S)Nc3ccc(OC(F)F)cc3)cccc12	0	62.1	0	0	0	0	0
O=C1C=C(O)c2[nH]c(=O)ccc2C1=O	0	69.1	0	0	0	0	0
O=C(COc1cccc2ccccc12)N/N=C/c1ccccc1OCc1ccc(C(=O)O)cc1	0	77	0	0	0	0	0
Cc1ccc(S(=O)(=O)N/N=C/c2ccc(OS(=O)(=O)c3ccc(C)c([N+](=O)[O-])c3)cc2)cc1	0	0	0	0	0	0	-
Cc1cccc(OCCC(=O)NCC(=O)Nc2cccc(C)c2C)c1	0	105	0	0	0	0	91	Diaph ctr 10uM=81;Diaphorase 30uM=67
CN(C)c1ccc(C=c2c3ccccc3n3c2c2ccccc2[n+]3C)cc1	0	88.8	0	0	0	0	88.4	Diaph ctr 10uM=0;Diaphorase 30uM=0
NNC(=O)CN1C(c2ccccc2Br)=Nc2ccc(Br)cc2C1c1ccccc1 (stereo unspecified)	0	88.4	0	0	0	0	59.6	Diaph ctr 10uM=53.7;Diaphorase 30uM=0
O=C1NCCCc2c1oc1ccc(O)cc21	0	0	0	0	0	0	-
O=c1[nH]c(=O)c2[nH]c(=S)n(-c3ccccc3)c2[nH]1	0	64	0	0	0	0	0
CCOC(=O)CSc1nc(C)cc(C)c1C(N)=O	0	0	0	0	0	0	-
Cc1cccc(NC(=S)NCCc2ccccc2)n1	0	70	0	0	0	0	0
O=C(Nc1ccc2c(c1)OCCO2)C(=O)NC1CC1	0	0	0	0	0	0	-
Cn1c(=O)[nH]c(=O)c2c1[nH]c(=S)n2CCCc1ccccc1	0	75.0	0	0	0	0	49.1	Diaph ctr 10uM=0;Diaphorase 30uM=0
Nc1c(C(=O)N2CCOCC2)sc(=S)n1-c1ccccc1	0	59.0	0	0	0	0	0
COc1ccc(C)cc1Nc1n[n+](-c2ccccc2)c(-c2c(Cl)cccc2Cl)s1	-	73	-	0	-	0	0
CC(=O)c1cccc(NC(=O)c2ccc(-c3ccccc3[N+](=O)[O-])o2)c1	0	61	0	0	0	0	0
Cn1nc(C(F)(F)F)c2cc(NC(=O)OCc3ccc(F)cc3)sc21	0	59.0	0	0	0	0	0
